In PubChem BioAssay (NCI):
This is part of a sample that, as a whole, favours compounds with a hit. Of some 83,000 tested, about 20% had one in any assay.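 Assay: single dose, 48 h. Readout: percent growth (0 = no net growth; negative = cell death). Active: <10.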 Activity calls are given as the source filed them.

Columns and labels:
Assay in all cases: NCI-60 one-dose screen, 48 h (100 = growth as untreated, 0 = no growth, -100 = all killed)
Conditions in all cases: 10 µM unless noted
SK-MEL-2 melanoma = tested on: SK-MEL-2 melanoma
EKVX NSCLC = tested on: EKVX NSCLC
SN12C renal = tested on: SN12C renal
UO-31 renal = tested on: UO-31 renal
TK-10 renal = tested on: TK-10 renal
A498 renal = tested on: A498 renal
CCRF-CEM leukemia = tested on: CCRF-CEM leukemia
MOLT-4 leukemia = tested on: MOLT-4 leukemia
SR leukemia = tested on: SR leukemia
RPMI-8226 leukemia = tested on: RPMI-8226 leukemia
OVCAR-8 ovarian = tested on: OVCAR-8 ovarian
OVCAR-5 ovarian = tested on: OVCAR-5 ovarian
OVCAR-4 ovarian = tested on: OVCAR-4 ovarian
SK-OV-3 ovarian = tested on: SK-OV-3 ovarian
IGROV1 ovarian = tested on: IGROV1 ovarian
OVCAR-3 ovarian = tested on: OVCAR-3 ovarian
HS 578T breast = tested on: HS 578T breast
NCI/ADR-RES ovarian = tested on: NCI/ADR-RES ovarian
T-47D breast = tested on: T-47D breast
ACHN renal = tested on: ACHN renal

Measured: growth

CC(C)(C)c1nc2c(s1)c1nc(N)ncc1c1ccc(NS(=O)(=O)c3c(F)cccc3F)c(F)c12
active: A498 renal -2.96%
inactive: SK-MEL-2 melanoma 50% | EKVX NSCLC 60.5% | SN12C renal 58.9% | UO-31 renal 28.9% | TK-10 renal 64.4% | CCRF-CEM leukemia 73.3% | MOLT-4 leukemia 59.5% | SR leukemia 42.3% | RPMI-8226 leukemia 68.9% | OVCAR-8 ovarian 61.1% | OVCAR-5 ovarian 104% | OVCAR-4 ovarian 60.7% | SK-OV-3 ovarian 13.7% | IGROV1 ovarian 38.5% | OVCAR-3 ovarian 80.7% | HS 578T breast 60.4% | NCI/ADR-RES ovarian 80.6% | T-47D breast 42.9%

O=CN1N=C(c2ccc(F)cc2)CC1c1cccc(Nc2ccnc3cc(C(F)(F)F)ccc23)c1 (stereo unspecified)
inactive: SK-MEL-2 melanoma 54.2% | EKVX NSCLC 50.6% | SN12C renal 81% | UO-31 renal 44.6% | TK-10 renal 62.7% | A498 renal 49.6% | CCRF-CEM leukemia 44.8% | MOLT-4 leukemia 23.1% | SR leukemia 20.2% | RPMI-8226 leukemia 24.6% | OVCAR-8 ovarian 41.5% | OVCAR-5 ovarian 95.2% | OVCAR-4 ovarian 41% | SK-OV-3 ovarian 69.1% | IGROV1 ovarian 67.9% | OVCAR-3 ovarian 59.8% | HS 578T breast 73.5% | NCI/ADR-RES ovarian 47.4% | T-47D breast 26.4%

O=C1CC23OC(C(O)c4ccccc4N12)C1C(c2ccccc2)=NOC13 (stereo unspecified)
inactive: SK-MEL-2 melanoma 40.8% | EKVX NSCLC 57.7% | SN12C renal 42.9% | UO-31 renal 45.1% | TK-10 renal 102% | A498 renal 71% | CCRF-CEM leukemia 68.3% | MOLT-4 leukemia 37.2% | SR leukemia 22.2% | RPMI-8226 leukemia 28.5% | OVCAR-8 ovarian 70.4% | OVCAR-5 ovarian 81.2% | OVCAR-4 ovarian 89.7% | SK-OV-3 ovarian 79.9% | IGROV1 ovarian 43.6% | OVCAR-3 ovarian 56.7% | HS 578T breast 52.2% | NCI/ADR-RES ovarian 15.8% | T-47D breast 52.8%

COc1cccc(NC(=O)Nc2ccc(Oc3ncnc4[nH]c(C)c(C)c34)cc2)c1
inactive: SK-MEL-2 melanoma 100% | EKVX NSCLC 102% | SN12C renal 74.5% | UO-31 renal 86.1% | TK-10 renal 114% | A498 renal 106% | CCRF-CEM leukemia 76.4% | MOLT-4 leukemia 56.9% | SR leukemia 10.5% | RPMI-8226 leukemia 72.4% | OVCAR-8 ovarian 77% | OVCAR-5 ovarian 129% | OVCAR-4 ovarian 99.2% | SK-OV-3 ovarian 107% | IGROV1 ovarian 52% | OVCAR-3 ovarian 103% | HS 578T breast 84.8% | NCI/ADR-RES ovarian 83.5% | T-47D breast 95.2%

CCCCn1c2cc(OCc3cn(-c4ccc(Cl)cc4)nn3)ccc2c2ccnc(C)c21
active: UO-31 renal -16.3% | MOLT-4 leukemia 6.26% | SR leukemia -4.92% | RPMI-8226 leukemia -34.3%
inactive: SK-MEL-2 melanoma 74.5% | EKVX NSCLC 44.4% | SN12C renal 10.5% | TK-10 renal 15.6% | A498 renal 62.8% | CCRF-CEM leukemia 30.5% | OVCAR-8 ovarian 29.7% | OVCAR-5 ovarian 39.5% | OVCAR-4 ovarian 18.2% | SK-OV-3 ovarian 52.9% | IGROV1 ovarian 39.3% | OVCAR-3 ovarian 30.1% | HS 578T breast 54.2% | NCI/ADR-RES ovarian 28% | T-47D breast 22.2%

CCc1n(Cc2ccc3ccccc3c2)c2ccccc2[n+]1Cc1ccc2ccccc2c1
inactive: SK-MEL-2 melanoma 71.6% | EKVX NSCLC 76.7% | SN12C renal 65.2% | UO-31 renal 87.2% | TK-10 renal 75.5% | A498 renal 87.6% | CCRF-CEM leukemia 63.5% | MOLT-4 leukemia 73.4% | SR leukemia 28.4% | RPMI-8226 leukemia 13.5% | OVCAR-8 ovarian 55.1% | OVCAR-5 ovarian 75.7% | OVCAR-4 ovarian 18.3% | SK-OV-3 ovarian 83% | IGROV1 ovarian 45.8% | OVCAR-3 ovarian 34.3% | HS 578T breast 82.7% | NCI/ADR-RES ovarian 105% | T-47D breast 25.4%

COc1cc(-c2nn(-c3ccc(Br)cc3)cc2CO)ccc1O
inactive: SK-MEL-2 melanoma 100% | EKVX NSCLC 92.5% | SN12C renal 97.1% | UO-31 renal 59.9% | TK-10 renal 110% | A498 renal 77.2% | CCRF-CEM leukemia 54.9% | MOLT-4 leukemia 57.1% | SR leukemia 65.4% | RPMI-8226 leukemia 84.6% | OVCAR-8 ovarian 94.9% | OVCAR-5 ovarian 101% | OVCAR-4 ovarian 94.7% | SK-OV-3 ovarian 105% | IGROV1 ovarian 115% | OVCAR-3 ovarian 103% | HS 578T breast 88.9% | NCI/ADR-RES ovarian 99.3% | T-47D breast 80.3%

Cc1c(Cl)cccc1NC(=O)c1sc2nc3c(cc2c1N)COCC3
active: NCI/ADR-RES ovarian 6.51%
inactive: SK-MEL-2 melanoma 29.4% | EKVX NSCLC 60.3% | SN12C renal 44.1% | UO-31 renal 49.2% | TK-10 renal 57% | A498 renal 18.1% | CCRF-CEM leukemia 21.1% | MOLT-4 leukemia 27.5% | SR leukemia 15.4% | RPMI-8226 leukemia 30.3% | OVCAR-8 ovarian 33.6% | OVCAR-5 ovarian 55.3% | OVCAR-4 ovarian 60.9% | SK-OV-3 ovarian 26.5% | IGROV1 ovarian 45.8% | OVCAR-3 ovarian 17.8% | HS 578T breast 40.1% | T-47D breast 32.4%

COc1cccc2c1-c1ccccc1C2=O
inactive: SK-MEL-2 melanoma 34.3% | SN12C renal 53.9% | UO-31 renal 47.1% | TK-10 renal 66.7% | ACHN renal 50% | MOLT-4 leukemia 73.9% | SR leukemia 40.4% | RPMI-8226 leukemia 14.9% | OVCAR-8 ovarian 21.5% | OVCAR-5 ovarian 65.6% | OVCAR-4 ovarian 56.5% | SK-OV-3 ovarian 30.6% | IGROV1 ovarian 33.3% | HS 578T breast 19.6% | T-47D breast 33.2%
active: A498 renal 7.69% | CCRF-CEM leukemia 5.55% | OVCAR-3 ovarian -26.4% | NCI/ADR-RES ovarian 8.62%

O=c1[nH]nc(-c2ccc(Br)cc2)c2sc(NC(=S)Nc3ccc(Cl)cc3)nc12
active: HS 578T breast -1.82%
inactive: SK-MEL-2 melanoma 101% | SN12C renal 109% | UO-31 renal 89.2% | TK-10 renal 123% | ACHN renal 102% | A498 renal 100% | CCRF-CEM leukemia 98.4% | MOLT-4 leukemia 105% | SR leukemia 106% | RPMI-8226 leukemia 101% | OVCAR-8 ovarian 95.4% | OVCAR-5 ovarian 97.3% | OVCAR-4 ovarian 91.5% | SK-OV-3 ovarian 96.9% | IGROV1 ovarian 81.1% | OVCAR-3 ovarian 104% | NCI/ADR-RES ovarian 80% | T-47D breast 85.9%

O=C(O)c1ccc(-n2cc(/C=N/Nc3ccc(Cl)cc3Cl)c(-c3ccccc3)n2)cc1
inactive: SK-MEL-2 melanoma 91.6% | SN12C renal 102% | UO-31 renal 67.5% | TK-10 renal 109% | ACHN renal 83% | A498 renal 108% | CCRF-CEM leukemia 93.8% | MOLT-4 leukemia 88.9% | SR leukemia 86.2% | RPMI-8226 leukemia 83.2% | OVCAR-8 ovarian 98.6% | OVCAR-5 ovarian 107% | OVCAR-4 ovarian 87.3% | SK-OV-3 ovarian 89.4% | IGROV1 ovarian 89% | OVCAR-3 ovarian 88.7% | HS 578T breast 107% | NCI/ADR-RES ovarian 92.3% | T-47D breast 70.7%

Cc1ccc(C2=N[C@H]3CCC[C@@H]3N(c3ccccc3)C(C(Cl)Cl)=N2)cc1
inactive: SK-MEL-2 melanoma 96.8% | SN12C renal 107% | UO-31 renal 81.9% | TK-10 renal 100% | ACHN renal 98% | A498 renal 112% | CCRF-CEM leukemia 96.4% | MOLT-4 leukemia 94.3% | SR leukemia 95.8% | RPMI-8226 leukemia 111% | OVCAR-8 ovarian 113% | OVCAR-5 ovarian 91.3% | OVCAR-4 ovarian 96.9% | SK-OV-3 ovarian 111% | IGROV1 ovarian 98.7% | OVCAR-3 ovarian 103% | HS 578T breast 100% | NCI/ADR-RES ovarian 97.9% | T-47D breast 106%

Nc1ccccc1NC(=O)c1ccc(CSc2nc(N3CCOCC3)c3cccn3n2)cc1
inactive: SN12C renal 16.6% | SR leukemia 13.4% | OVCAR-8 ovarian 15.9% | OVCAR-5 ovarian 29.5% | OVCAR-4 ovarian 42% | IGROV1 ovarian 21.5% | HS 578T breast 23.1%
active: SK-MEL-2 melanoma -28.9% | UO-31 renal -24.8% | TK-10 renal -10.7% | A498 renal -12.1% | CCRF-CEM leukemia 5.4% | MOLT-4 leukemia 1.08% | RPMI-8226 leukemia -4.81% | SK-OV-3 ovarian 6.2% | OVCAR-3 ovarian 1.87% | NCI/ADR-RES ovarian 3.65% | T-47D breast -1.13%

CSc1nc(-c2cccs2)c2c(N)[nH]nc2n1
inactive: SK-MEL-2 melanoma 104% | SN12C renal 109% | UO-31 renal 84.1% | TK-10 renal 93.4% | ACHN renal 101% | A498 renal 66.7% | CCRF-CEM leukemia 109% | MOLT-4 leukemia 87% | SR leukemia 73.3% | RPMI-8226 leukemia 112% | OVCAR-5 ovarian 106% | OVCAR-4 ovarian 108% | SK-OV-3 ovarian 89.9% | IGROV1 ovarian 111% | OVCAR-3 ovarian 109% | HS 578T breast 106% | NCI/ADR-RES ovarian 102% | T-47D breast 90.3%

COc1c(O)cc2oc3cc(O[C@@H]4OC(C)[C@@H](O)[C@H](O)C4O)c(CC=C(C)C)c(O)c3c(=O)c2c1CC=C(C)C (stereo partly specified)
inactive: SK-MEL-2 melanoma 90.5% | SN12C renal 99.7% | UO-31 renal 80.3% | TK-10 renal 92.6% | ACHN renal 102% | A498 renal 67.9% | CCRF-CEM leukemia 83.5% | MOLT-4 leukemia 65.1% | SR leukemia 103% | RPMI-8226 leukemia 73.2% | OVCAR-5 ovarian 119% | OVCAR-4 ovarian 102% | SK-OV-3 ovarian 113% | IGROV1 ovarian 83.9% | OVCAR-3 ovarian 94.7% | HS 578T breast 98.4% | NCI/ADR-RES ovarian 102% | T-47D breast 86.6%

COc1ccc(/C=C(/C(=O)N2CCCC2)c2cc(OC)c(OC)c(OC)c2)cc1
active: RPMI-8226 leukemia 8.53% | OVCAR-3 ovarian 5.36%
inactive: SK-MEL-2 melanoma 64.3% | SN12C renal 48.1% | UO-31 renal 44.5% | TK-10 renal 71.3% | ACHN renal 54.5% | A498 renal 13.4% | CCRF-CEM leukemia 14% | MOLT-4 leukemia 32.6% | SR leukemia 19.7% | OVCAR-8 ovarian 40% | OVCAR-5 ovarian 63.1% | OVCAR-4 ovarian 68.9% | SK-OV-3 ovarian 22.3% | IGROV1 ovarian 49.9% | HS 578T breast 27.8% | NCI/ADR-RES ovarian 22% | T-47D breast 42.4%
